# Several values for one entry are separate records, joined by “and”; a condition that tells them apart may be missing. Equal entries are not always repeated. Activity calls are given as the source filed them. Rule as the data show it, unless noted: active = inhibition above about 80%; inactive = the rest.
# Key:
# [1] = growth inhibition, single agent or in combination, cell-based, chromothripsis tumors, cisplatin or BGB combos (AID 1671449); conditions: LFS_MB_P medulloblastoma cells;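 also: cells exposed for 96 hours; 0% = vehicle DMSO and 100% = killing by high DMSO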
# [2] = growth inhibition, single agent and combos, cell-based, chromothripsis tumors, cisplatin or BGB combos (AID 1671450); conditions: HDN33 neuroblastoma cells, stronger effect = higher value;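 also: cells exposed to compound for four days; 0% = vehicle DMSO and 100% = cell killing by high DMSO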
# [3] = growth inhibition, single agents and combos, ICB984, cell-based, cisplatin or BGB combos, synergistic combos for chromothripsis tumors (AID 1671451; call rule not given here;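 also: cells exposed for 96 hours before readout; 0% = vehicle DMSO and 100% = killing by high DMSO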); conditions: ICB984 medulloblastoma cells, drug combinations, stronger effect = higher value
# [4] = growth inhibition, single agents and combos, LFS_MB_1R, cell-based, cisplatin or BGB combos, synergistic combos for chromothripsis tumors (AID 1671452); conditions: LFS_MB_1R medulloblastoma cells, stronger effect = higher value;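 also: cells exposed for 96 hours before readout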
# [5] = growth inhibition, single agents and combos, HTB85, cell-based, BGB or cisplatin IC20 combos, synergistic combos for chromothripsis tumors (AID 1671453); conditions: HTB85 osteosarcoma cells, drug combinations, stronger effect = higher value;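 also: cells exposed for 96 hours before readout; 0% = vehicle DMSO and 100% = high DMSO killing control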
# [6] = growth inhibition, single agents and combos, CRL2098, cell-based, BGB or cisplatin IC20 combos, synergistic combos for chromothripsis tumors (AID 1671454); conditions: CRL2098 osteosarcoma cells, drug combinations, stronger effect = higher value;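 also: cells exposed for 96 h before readout; 0% = vehicle DMSO and 100% = killing by high DMSO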
# [7] = growth inhibition, single agents and combos, HD-MB03, cell-based, BGB or cisplatin IC20 combos, synergistic combos for chromothripsis tumors (AID 1671455; in the data active = inhibition above about 83%;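 also: 0% = vehicle DMSO and 100% = high DMSO as cytotoxic control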); conditions: HD-MB03 medulloblastoma cells, stronger effect = higher value
# [8] = growth inhibition, single agents and combos, UWB1.289, cell-based, BGB or cisplatin combos, synergistic combos for chromothripsis tumors (AID 1671456); conditions: UWB1.289 ovarian carcinoma cells, stronger effect = higher value;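 also: cells exposed to compound for four days; 0% = vehicle DMSO and 100% = killing by high DMSO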
# [9] = growth inhibition, single agents and combos, LFS_MB_2R, cell-based, cisplatin combos, synergistic combos for chromothripsis tumors (AID 1671457); conditions: LFS_MB_2R medulloblastoma cells, stronger effect = higher value;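 also: cells exposed to compound for four days before readout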
# [10] = growth inhibition, MDA-MB-436, cell-based, BGB or cisplatin combos, synergistic combos for chromothripsis tumors (AID 1671458; call rule not given here;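 also: cells exposed for 96 hours; 0% = vehicle DMSO and 100% = killing by high DMSO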); conditions: MDA-MB-436 breast carcinoma growth inhibition, drug combinations, stronger effect = higher value
# [11] = UWB1.289_BRCA1 ovarian cancer growth, cell-based, BGB or cisplatin combinations (AID 1671459); conditions: UWB1.289 BRCA1 ovarian carcinoma, drug combinations, stronger effect = higher value
# [12] = drug combination toxicity in non-malignant astrocytes – cell-based, BGB or cisplatin IC20 combos, cytotoxicity control for chromothriptic childhood tumor combination screen (AID 1671460); conditions: Human astrocytes, viability inhibition, drug combinations, at 0.5 µM, stronger effect = higher value;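 also: cells exposed to compounds for 96 hours before viability readout; 0% = vehicle and 100% = killing control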
# [13] = BT084 cell growth, single and combined drugs, ICGC_MB145, cisplatin and BGB IC40 combos (AID 1671461); conditions: BT084 medulloblastoma cells, drug combinations, stronger effect = higher value;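 also: cells exposed to drugs for 96 hours; 0% = vehicle DMSO and 100% = high DMSO full killing control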
# [14] = RCMB18 cell growth, single agent and combined, cisplatin and BGB IC40 combos (AID 1671462); conditions: RCMB18 medulloblastoma cells, stronger effect = higher value;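 also: cells exposed to compound for four days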
# [15] = CRL1545 cell growth, single agent and combined, cisplatin and BGB IC20 combos (AID 1671464); conditions: CRL1545 osteosarcoma cells, stronger effect = higher value;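 also: cells exposed to compound for 96 hours before readout; 0% = vehicle DMSO and 100% = high DMSO killing control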
# [16] = at 0.5 µM, stronger effect = higher value
# [17] = measured here: combination with BGB IC20, at 0.005 µM
# [18] = measured here: combination with BGB IC40, at 0.005 µM
# [19] = measured here: combination with BGB IC40, at 0.05 µM
# [20] = measured here: combination with cisplatin, at 0.5 µM, stronger effect = higher value
# [21] = measured here: combination with cisplatin, at 5 µM, stronger effect = higher value
# [22] = measured here: with BGB IC20 combination, at 0.5 µM
# [23] = measured here: with cisplatin IC20 combination, at 0.5 µM
# [24] = measured here: 5 uM single agent, at 5 µM
# [25] = measured here: combination with cisplatin, at 0.5 µM
# [26] = measured here: combination with cisplatin, at 5 µM
# [27] = measured here: with BGB IC20, at 0.5 µM
# [28] = measured here: with BGB IC20, at 5 µM
# [29] = measured here: with cisplatin IC20, at 0.5 µM
# [30] = measured here: with cisplatin IC20, at 5 µM
# [31] = measured here: combination with BGB at IC20, at 0.5 µM
# [32] = measured here: combination with cisplatin at IC20, at 0.5 µM
# [33] = measured here: combo with BGB at IC20, at 0.5 µM
# [34] = measured here: combo with cisplatin at IC20, at 0.5 µM
# [35] = measured here: inhibition with BGB combination, at 0.05 µM
# [36] = measured here: inhibition with cisplatin combination, at 0.05 µM
# [37] = measured here: BGB combination, at 0.5 µM
# [38] = measured here: BGB combination, at 5 µM
# [39] = measured here: cisplatin combination, at 0.5 µM
# [40] = measured here: cisplatin combination, at 5 µM
# [41] = BGB combination, concentration series, at 5 µM
# [42] = cisplatin combination, concentration series, at 5 µM
# [43] = measured here: combo with BGB IC20
# [44] = measured here: combo with cisplatin IC20
# [45] = cisplatin combination, at 0.5 µM
# [46] = measured here: BGB IC40 combination 0.05 uM, at 0.05 µM
# [47] = measured here: BGB IC40 combination, at 0.05 µM
compound,measurement,setting,value
O=C(CCSc1nc2ccccc2c(=O)[nH]1)NC1CCC(c2nnc(-c3ccccc3)o2)CC1 (stereo unspecified),inhibition,[1]; [16],-18.8% (inactive)
same,inhibition,[1]; [17],-14.4%
same,inhibition,[1]; [18],-25.3%
same,inhibition,[1]; [19],-55.5%
same,inhibition,[1]; [20],-16.2%
same,inhibition,[1]; [21],-49.7%
same,inhibition,"[2]; BGB combo, at 5 µM",11.8%
same,inhibition,[2]; at 0.5 µM,16.1% (inactive)
same,inhibition,"[2]; cisplatin combo, at 5 µM",29.6%
same,inhibition,[2]; [22],8.27%
same,inhibition,[2]; [23],21.3%
same,inhibition,"[2]; single agent, at 5 µM",32.4%
same,inhibition,"[3]; BGB IC20 combo, at 0.005 µM",-2.22%
same,inhibition,"[3]; BGB IC40 combo, at 0.005 µM",-49.4%
same,inhibition,"[3]; BGB IC40 combo, at 0.05 µM",-27.2%
same,inhibition,[3]; at 0.5 µM,-25.5% (inactive)
same,inhibition,"[3]; cisplatin combo, at 0.05 µM",-31.8%
same,inhibition,"[3]; cisplatin combo, at 0.5 µM",-22.3%
same,inhibition,"[3]; cisplatin combo, at 5 µM",-10.9%
same,inhibition,[3]; [24],-18.3%
same,inhibition,[4]; at 0.5 µM,-14.6% (inactive)
same,inhibition,[4]; [19],6.03%
same,inhibition,[4]; [25],-5.82%
same,inhibition,[4]; [26],-21.2%
same,inhibition,[5]; at 0.5 µM,2.93% (inactive)
same,inhibition,[5]; [27],-9.32%
same,inhibition,[5]; [28],-14.4%
same,inhibition,[5]; [29],5.46%
same,inhibition,[5]; [30],-13.6%
same,inhibition,"[5]; single agent, at 5 µM",0.754%
same,inhibition,[6]; at 0.5 µM,-30.9% (inactive)
same,inhibition,[6]; [31],-25.3%
same,inhibition,[6]; [32],-55.1%
same,inhibition,[7]; at 0.5 µM,5.94% (inactive)
same,inhibition,[7]; [33],-6.25%
same,inhibition,[7]; [34],23%
same,inhibition,[8]; at 0.5 µM,10.2% (inactive)
same,inhibition,[8]; [35],-3.32%
same,inhibition,[8]; [36],13%
same,inhibition,[9]; at 0.5 µM,-3.45% (inactive)
same,inhibition,[9]; [25],-13.5%
same,inhibition,[9]; [26],-4.17%
same,inhibition,[10]; at 0.5 µM,4.84% (inactive)
same,inhibition,[10]; [37],-2.01%
same,inhibition,[10]; [38],-13.2%
same,inhibition,[10]; [39],5.45%
same,inhibition,[10]; [40],-2.11%
same,inhibition,[11]; [41],9.22%
same,inhibition,[11]; at 0.5 µM,8.17% (inactive)
same,inhibition,[11]; [42],-16.8%
same,inhibition,[12],41.8% (inactive)
same,inhibition,[12]; [43],31.3%
same,inhibition,[12]; [44],43.3%
same,inhibition,[13]; at 0.5 µM,-6.61% (inactive)
same,inhibition,[13]; [45],-27.5%
same,inhibition,"[13]; cisplatin combination, at 5 µM",2.51%
same,inhibition,[13]; [46],-56.9%
same,inhibition,"[13]; single agent, at 5 µM",-15.2%
same,inhibition,[14]; at 0.5 µM,-4.49% (inactive)
same,inhibition,"[14]; cisplatin combo, at 5 µM",16.1%
same,inhibition,[14]; [47],-6.16%
same,inhibition,[14]; [25],22.5%
same,inhibition,"[14]; single agent, at 5 µM",-14.1%
same,inhibition,[15]; at 0.5 µM,-21.1% (inactive)
same,inhibition,[15]; [22],-27%
same,inhibition,[15]; [23],-20%
same,inhibition,"[15]; single agent, at 0.05 µM",24.5%
same,inhibition,"[15]; single agent, at 5 µM",-45%
CN(C)CCNC(=O)c1cccn2c(=O)c3cc4ccccc4cc3nc12,inhibition,[1]; [16],-18% (inactive) and -22.8% (inactive)
same,inhibition,[1]; [17],-22.4% and -7.9%
same,inhibition,[1]; [18],-33.3% and -28%
same,inhibition,[1]; [19],-30.9% and 0.948%
same,inhibition,[1]; [20],-27.4% and -25.4%
same,inhibition,[1]; [21],25.9% and 73.9%
same,inhibition,"[2]; BGB combo, at 5 µM",58.1% and 71.8%
same,inhibition,[2]; at 0.5 µM,4.02% (inactive) and 16.5% (inactive)
same,inhibition,"[2]; cisplatin combo, at 5 µM",63.6% and 83.1%
same,inhibition,[2]; [22],-3.52% and 15.5%
same,inhibition,[2]; [23],5.98% and 5.66%
same,inhibition,"[2]; single agent, at 5 µM",67.9% and 86.2%
same,inhibition,"[3]; BGB IC20 combo, at 0.005 µM",-2.65% and -7.73%
same,inhibition,"[3]; BGB IC40 combo, at 0.005 µM",-19% and -46.8%
same,inhibition,"[3]; BGB IC40 combo, at 0.05 µM",29.2% and 25.5%
same,inhibition,[3]; at 0.5 µM,-22.7% (inactive) and -19.3% (inactive)
same,inhibition,"[3]; cisplatin combo, at 0.05 µM",25.8% and 22.5%
same,inhibition,"[3]; cisplatin combo, at 0.5 µM",-35.6% and -11.2%
same,inhibition,"[3]; cisplatin combo, at 5 µM",-26.2% and -47.1%
same,inhibition,[3]; [24],-15.3% and -26.1%
same,inhibition,[4]; at 0.5 µM,-22.6% (inactive) and -0.28% (inactive)
same,inhibition,[4]; [19],-22.9% and -35.5%
same,inhibition,[4]; [25],-29.9% and 26.6%
same,inhibition,[4]; [26],66.5% and 90.2%
same,inhibition,[5]; at 0.5 µM,-6.94% (inactive) and -9.64% (inactive)
same,inhibition,[5]; [27],10% and -19.8%
same,inhibition,[5]; [28],24.9% and 50.6%
same,inhibition,[5]; [29],-22.5% and -20.8%
same,inhibition,[5]; [30],24% and 36.1%
same,inhibition,"[5]; single agent, at 5 µM",45.2% and 66.6%
same,inhibition,[6]; at 0.5 µM,2.28% (inactive) and -30.7% (inactive)
same,inhibition,[6]; [31],-26.7% and 2.29%
same,inhibition,[6]; [32],7.69% and -23.9%
same,inhibition,[7]; at 0.5 µM,0.57% (inactive) and 18.1% (inactive)
same,inhibition,[7]; [33],5% and 20.5%
same,inhibition,[7]; [34],-3.84% and 18.8%
same,inhibition,[8]; at 0.5 µM,10.9% (inactive) and 15.8% (inactive)
same,inhibition,[8]; [35],-15.6% and -22%
same,inhibition,[8]; [36],-3.25% and -14.4%
same,inhibition,[9]; at 0.5 µM,-28.9% (inactive) and -23.7% (inactive)
same,inhibition,[9]; [25],-34.7% and -23.8%
same,inhibition,[9]; [26],-8.3% and 23.4%
same,inhibition,[10]; at 0.5 µM,-19.8% (inactive) and -0.82% (inactive)
same,inhibition,[10]; [37],-29.6% and -21.4%
same,inhibition,[10]; [38],5.41% and 28.4%
same,inhibition,[10]; [39],-39.6% and -3.6%
same,inhibition,[10]; [40],-6.72% and 54.3%
same,inhibition,[11]; [41],35.7% and 58.1%
same,inhibition,[11]; at 0.5 µM,9.64% (inactive) and 20.1% (inactive)
same,inhibition,[11]; [42],60% and 77.2%
same,inhibition,[12],16.8% (inactive) and 32.4% (inactive)
same,inhibition,[12]; [43],18.7% and 31.3%
same,inhibition,[12]; [44],0.257% and 17.6%
same,inhibition,[13]; at 0.5 µM,-10% (inactive) and -13.6% (inactive)
same,inhibition,[13]; [45],-8.31% and -7.28%
same,inhibition,"[13]; cisplatin combination, at 5 µM",-110% and 45.2%
same,inhibition,[13]; [46],-36.7% and -32.1%
same,inhibition,"[13]; single agent, at 5 µM",-53.7% and -33.8%
same,inhibition,[14]; at 0.5 µM,-4.43% (inactive) and -8.03% (inactive)
same,inhibition,"[14]; cisplatin combo, at 5 µM",24.5% and 56.4%
same,inhibition,[14]; [47],-9.99% and -6.24%
same,inhibition,[14]; [25],-30.6% and 30.2%
same,inhibition,"[14]; single agent, at 5 µM",-2.75% and -32%
same,inhibition,[15]; at 0.5 µM,6.65% (inactive) and -6.99% (inactive)
same,inhibition,[15]; [22],19.7% and -21.2%
same,inhibition,[15]; [23],-1.47% and 0.101%
same,inhibition,"[15]; single agent, at 0.05 µM",-9.51% and -11.2%
same,inhibition,"[15]; single agent, at 5 µM",37.2% and 93.5%

# Reference: PubChem BioAssay
